An excerpt weighted towards active compounds, which were near 12% of everything screened.
Sfp inh: qHTS Assay for Inhibitors of Bacillus subtilis Sfp phosphopantetheinyl transferase (PPTase); 4'-phosphopantetheinyl transferase ffp (Bacillus subtilis), Q9F4F7; Biochemical Sfp PPTase activity, qHTS; Potency, µM, for inactives: largest response in the series, negative = inhibition, most hits filed as inhibitors; 310,000 tested, 3.5% active; AID 1490, 2009;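 further: the enzyme is Sfp with the accession as filed and its product quenches rhodamine fluorescence; 0% = enzyme reaction without inhibitor and -100% = no enzyme wells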
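Step 1, compound plus 15 nM Sfp-PPTase, 15 min, room temperature. Step 2, add rhodamine-CoA (5 uM) and BHQ-2-YbbR (12.5 uM). Step 3, read 525/598 nm fluorescence at 0 and 30 min.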
BAZ2B inh: qHTS Assay for Inhibitors of BAZ2B | AlphaScreen BAZ2B-H3K14Ac peptide displacement | Potency, µM (series often up to 114 µM), for inactives: at the top dose activity change, negative = inhibition, most hits filed as inhibitors | 360,000 tested, 4.4% active | Bromodomain adjacent to zinc finger domain protein 2B (Homo sapiens), Q9UIF8; further: on the % scale 0 is the no-effect control and ±100 the full control effect; nearly all actives have a fitted effect of over 60% in size
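BAZ2B 50 nM plus b-H3(5-23)K14Ac 50 nM, PBS pH 7.4/0.01% Tween-20, 30 min RT; compound added (max 110 uM), 30 min RT; streptavidin donor/Ni-chelate acceptor beads 10 ug/mL final, 20 min dark; AlphaScreen read.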
L3MBTL1 inh: qHTS Assay for the Inhibitors of L3MBTL1; Lethal(3)malignant brain tumor-like protein 1 (Homo sapiens), Q9Y468; AlphaScreen L3MBTL1–H3K9me1 peptide binding; 230,000 tested, 0.66% active; Potency, µM (top dose mostly 57.1 µM), inactives show at the top dose activity, negative = inhibition, hits mostly inhibitors; further: on the % scale 0 is the no-effect control and ±100 the full control effect; nearly all actives have a fitted effect of over 60% in size
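L3MBTL1 (50 nM) pre-complexed 30 min with biotinylated H3(1-15)K9me1 peptide (75 nM), then compounds added for 30 min at room temperature; AlphaScreen streptavidin donor/nickel chelate acceptor beads (10 ug/mL final) read after 30 min dark incubation.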
JMJD2A Tudor inh: qHTS Assay for Inhibitors of JMJD2A-Tudor Domain; Lysine-specific demethylase 4A (Homo sapiens), O75164; AlphaScreen JMJD2A-Tudor / H3K4me3 peptide binding; Potency, µM (highest dose often 114 µM), for inactives: top-dose activity change, negative = inhibition, hits mostly inhibitors; 390,000 tested, 4.4% active; AID 504339, 2011; further: on the % scale 0 is the no-effect control and ±100 the full control effect; nearly all actives have a fitted effect of over 50% in size
HP1b chromo inh: HTS for Inhibitors of HP1-beta Chromodomain Interactions with Methylated Histone Tails; 390,000 tested, 0.56% active; Potency, µM (series often up to 114 µM), for the others: at the top dose activity change, negative = inhibition, usual class: inhibitors; Chromobox protein homolog 1 (Homo sapiens), P83916; AlphaScreen HP1-beta / biotin-H3K9me3 peptide binding; further: nearly all actives have a fitted effect of over 70% in size
Target sequence (P83916 whole entry, looked up): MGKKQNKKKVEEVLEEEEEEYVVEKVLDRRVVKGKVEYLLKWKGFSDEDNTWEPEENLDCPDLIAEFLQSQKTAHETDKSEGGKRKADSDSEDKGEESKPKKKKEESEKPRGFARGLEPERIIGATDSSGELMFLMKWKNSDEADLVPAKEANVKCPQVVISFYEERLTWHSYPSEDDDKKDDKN
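Compound inhibition of the preformed complex between 50 nM HP1-beta and 50 nM biotinylated H3K9me3 peptide was read by AlphaScreen. Buffer was PBS pH 7.4 with 0.01% Tween-20. Incubations ran 30 min at room temperature, with 10 ug/mL donor/acceptor beads.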
G9a block: qHTS Assay for Inhibitors of Histone Lysine Methyltransferase G9a; Histone-lysine N-methyltransferase EHMT2 (Homo sapiens), Q96KQ7; G9a H3K9 monomethylation, AlphaScreen, 2 h; Potency, µM (doses to about 102 µM), for inactives: top-dose activity, negative = inhibition, actives largely listed as inhibitors; 350,000 tested, 8.8% active; further: on the % scale 0 is the no-effect control and ±100 the full control effect; nearly all actives have a fitted effect of over 75% in size
Target sequence (Q96KQ7 913-1193 limits assumed): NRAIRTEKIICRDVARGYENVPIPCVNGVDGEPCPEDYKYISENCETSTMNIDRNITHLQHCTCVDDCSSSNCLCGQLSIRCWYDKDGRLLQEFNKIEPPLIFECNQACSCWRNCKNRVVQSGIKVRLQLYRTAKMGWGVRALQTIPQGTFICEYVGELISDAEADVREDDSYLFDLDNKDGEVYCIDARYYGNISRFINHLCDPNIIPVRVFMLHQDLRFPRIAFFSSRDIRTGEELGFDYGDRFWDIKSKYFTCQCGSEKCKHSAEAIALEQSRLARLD
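AlphaScreen detection with an anti-monomethyl H3K9 antibody quantified product after a 2 h room-temperature reaction containing 500 nM biotinylated H3K9 peptide, 20 µM SAM and 20 nM enzyme, which had been preincubated 15 min with compound.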
The depositor's hits bear a star; ? = inconclusive; / = no result given; [ ] = remark or other dose. The call rests on the fitted dose curve; in most records, active means well fitted curve in the direction sought with a large enough effect; inconclusive means small, poorly fitted or top-dose-only effect, or another doubt; inactive means no such curve, though single readings can be large; an effect the other way counts as inactive or inconclusive. Potency means the concentration at half of the fitted maximal effect.

SMILES	Sfp inh	BAZ2B inh	L3MBTL1 inh	JMJD2A Tudor inh	HP1b chromo inh	G9a block
CCn1nc(C)c(CCN(C)C(=O)Nc2cc(Cl)c(OC)cc2OC)c1C	/	-13.5%	/	-2.0%	39.6%	12.9%[59 µM]
O=C1C2CCCN2C(c2ccc(F)cc2)N1c1nccs1 (stereo not drawn)	?	?	1.1%	20µM*	19.5%	-31.2%[12.7 µM]
COc1cc(NC(=O)CSc2ncnc3scc(-c4ccccc4)c23)c(C(=O)O)cc1OC	-9.1%	?	?	-28.1%	19.3%	?
COc1ccccc1C(=O)NC(=O)COC(=O)CNC(=O)c1ccc(Cl)cc1Cl	/	6.4%	-1.4%	2.8%	40.9%	50.1µM*
CCCCn1c(SCC(=O)N(C)C)nnc1-c1ccncc1	4.6%	-0.8%	28.6%	1.5%[57.1 µM]	48.5%	/
CC1CCCN(c2ccc(/C=C(\C#N)c3nn(-c4ccccc4)c(N)c3C#N)cc2[N+](=O)[O-])C1 (stereo not drawn)	-1.6%	?	-26.7%	?	-25.9%	22.4µM*
O=C(Cc1ccc(Cl)c(Cl)c1)Nc1ccc(S(=O)(=O)Nc2ncccn2)cc1	-5.5%	-12.1%	/	20µM*	32.6%	?
OC[C@@H](O)[C@H](O)C(/C=N/Nc1ccccc1)=N\Nc1ccccc1	?	?	/	79.4µM*	?	?
O=C(c1ccco1)N1CCN(C(c2ccccn2)c2nnnn2C2CCCC2)CC1 (stereo not drawn)	0.8%	?	-13.6%	-11.6%	32.1%	?
CCOc1ccc(N2C(=O)C3Sc4[nH]c(=O)sc4C(c4ccc(OC)c(OC)c4)C3C2=O)cc1 (stereo not drawn)	-27.3%	?	-5.0%	?	-22.8%	?
CCOC(=O)c1ccc(NC(=O)C2CCN(C(=O)N3CC(C)Oc4ccc(C)cc43)CC2)cc1 (stereo not drawn)	/	-4.7%	/	-4.9%	25.6%	-33.9%[59 µM]
COc1ccc(-n2c(C)nc3cc(C(=O)O)ccc32)cc1	14.1%	4.9%	/	-8.1%	23.1%	-7.9%[12.7 µM]
COc1cccc(CNC(=O)c2ccc(S(=O)(=O)N3CCCC3)cc2)c1	2.7%	2.2%	/	-3.6%	17.0%	25.1%[12.7 µM]
Cn1c(=O)c(-c2cccs2)nc2cnc(N3CCNCC3)nc21	9.1%	/	/	/	/	-0.9%[0.501 µM]
IC(I)I	44.7µM*	/	/	/	/	14.1µM*
O=C(O)CCc1ccc(-c2ccc(Cl)cc2)o1	20µM*	-36.2%	/	?	-23.2%	3.98µM*
Cc1ccc(C(=O)N(C)c2nnc(-c3ccncc3)s2)cc1	-4.4%	-33.8%	5.9%	79.4µM*	8.4%	/
COc1cccc(NC(=O)Cn2c(CCC(=O)O)ccc2-c2ccc(Cl)cc2)c1	-5.9%	44.7µM*	-19.3%	-22.0%	-13.0%	/
COc1cccc(C(=O)NCCS(=O)(=O)NC2CCCC2)c1	/	13.7%	4.9%	-6.8%	19.3%	31.6µM*
O=C(NC(=S)Nc1ccc(N2CCOCC2)cc1)c1ccco1	?	-5.0%	-6.2%	-28.6%	-14.8%	?
Cc1ncc(CO)c(/C=N/NC(=O)c2cc(Br)ccc2O)c1O	-9.5%	11.2µM*	/	79.4µM*	39.3%	-40.0%
Cc1cc(C)c(NC(=O)CSc2nc(=O)n(Cc3cccnc3)c3c2CCC3)c(C)c1	/	0.0%	/	-14.9%	24.5%	12.0%[59 µM]
Cn1c(SCC(=O)Nc2ccccc2)nnc1-c1ccccc1	/	0.7%	/	-4.5%	9.4%	4.1%[59 µM]
CC[C@]1(O)C[C@@H]2CN(CCc3c([nH]c4ccccc34)[C@](C(=O)OC)(c3cc4c(cc3OC)N(C)[C@H]3[C@](O)(C(=O)OC)[C@@H](C(=O)OC)[C@@]5(CC)C=CCN6CC[C@@]43[C@@H]65)C2)C1	-23.8%	/	/	/	/	/
COc1ccc(C/C(C)=N/NC(=S)Nc2ccc(C)c(C)c2)cc1	-5.5%	0.9%	2.4%	31.6µM*	-30.3%	28.2µM*
SMILES	Sfp inh	BAZ2B inh	L3MBTL1 inh	JMJD2A Tudor inh	HP1b chromo inh	G9a block
COc1ccccc1/C=C/C(=O)OCC(=O)NCc1ccco1	13.5%	?	-8.5%	-30.6%	-10.8%	4.1%[59 µM]
CCCCN=Cc1c(C)[nH]n(-c2ccccc2)c1=S	10µM*	?	-19.4%	?	?	4.47µM*
O=C(c1cccc(F)c1)N1CCC[C@@]2(CCN(c3ncccn3)C2)C1	8.3%	/	/	/	/	-0.3%[12.7 µM]
Cc1cccc(N2CCN(c3ncnc4onc(C)c34)CC2C)c1 (stereo not drawn)	/	-0.4%[57.1 µM]	/	-27.5%	9.1%	-29.6%[59 µM]
C/C(CC(=O)Nc1cccc(F)c1)=N\NC(=O)c1ccncc1	-6.8%	-4.9%[57.1 µM]	/	-12.1%	33.9%	-9.9%
CC(=O)Nc1nc2n(n1)C(c1ccccc1)C=C(c1ccccc1)N2 (stereo not drawn)	?	79.4µM*	-6.9%	89.1µM*	40.4%	?
Brc1ccc(-c2cnnc(N3CCCC3)n2)cc1	-29.9%	2.5%	-4.0%	-10.7%	26.2%	70.8µM*
CCOc1cc(C2C(C#N)=C(N)OC(C)=C2C(C)=O)c(Br)c(Br)c1OC(C)C (stereo not drawn)	-8.9%	-8.4%	-9.5%	-22.2%	33.1%	?
O=C(Cc1ccc(S(=O)(=O)N2CCOCC2)s1)NC1CCCCC1	/	50.1µM*	-21.6%	?	-25.7%	12.6µM*
c1cncc(CSc2ccc(-c3ccc4c(c3)OCO4)nn2)c1	-14.3%	/	/	-13.0%	35.4%	50.1µM*
Cc1ccc(CNC(=O)c2c(C)oc3ncnc(N4CCOCC4)c23)cc1	/	9.9%[57.1 µM]	/	-5.2%	32.1%	2.8%[59 µM]
Cn1c(/C(C#N)=C/c2ccccc2Br)nc2ccccc21	/	9.8%	/	-16.7%	40.3%	0.398µM*
c1ccc(N2CCOCCOCCOCCOCCOCC2)cc1	14.9%	-18.8%	-2.6%	-21.8%	44.5%	-9.7%
CC(=O)Nc1nnc(SCc2cc(=O)c(OC(=O)c3ccccc3)co2)s1	10.4%	-12.1%	/	1.7%	25.9%	-19.3%
CC(=O)Nc1ccc(NC(=O)C(C)OC(=O)CCC2CCCC2)cc1 (stereo not drawn)	/	2.9%	7.6%	-10.5%	12.6%	35.5µM*
CC1(C)CC(=O)C2=C(C1)N1C(=C(C#N)C2c2ccc(Cl)cc2)N=C(N)c2ccccc21 (stereo not drawn)	4.6%	50.1µM*	-8.6%	?	13.1%	?
CNC(=S)N(CCc1c(C)[nH]c2ccc(OC)cc12)Cc1ccco1	12.4%	?	/	?	-5.6%	50.1µM*
Cc1ccc(CNC(=O)C2CCN(C(=O)Nc3ccc(C)cc3)CC2)cc1	11.9%	7.4%	/	-9.7%	1.5%	-1.3%
CCN(CC)CCCn1c(=S)[nH]c2ncccc2c1=O	?	-8.7%	/	8.91µM*	?	50.1µM*
